Laboratory results: paper PMC4336329 (PLoS ONE, 2015)
In all, about 310,000 compounds went through this assay and about 14,000 (4.5%) showed an effect of 50% or more. Effects have a minus sign here. Only a selection was taken, and strong results are over-represented in it overall.

molecular target: human ether-à-go-go-related gene (hERG) potassium channel (human, UniProt Q12809); assay: primary screen, population patch clamp on CHO cells stably expressing hERG; higher = less effect of the substance
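Also: peak tail current of the secondary pulse compared with the same well before compound.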

human ether-à-go-go-related gene (hERG) potassium channel, sequence (Q12809 whole entry, looked up): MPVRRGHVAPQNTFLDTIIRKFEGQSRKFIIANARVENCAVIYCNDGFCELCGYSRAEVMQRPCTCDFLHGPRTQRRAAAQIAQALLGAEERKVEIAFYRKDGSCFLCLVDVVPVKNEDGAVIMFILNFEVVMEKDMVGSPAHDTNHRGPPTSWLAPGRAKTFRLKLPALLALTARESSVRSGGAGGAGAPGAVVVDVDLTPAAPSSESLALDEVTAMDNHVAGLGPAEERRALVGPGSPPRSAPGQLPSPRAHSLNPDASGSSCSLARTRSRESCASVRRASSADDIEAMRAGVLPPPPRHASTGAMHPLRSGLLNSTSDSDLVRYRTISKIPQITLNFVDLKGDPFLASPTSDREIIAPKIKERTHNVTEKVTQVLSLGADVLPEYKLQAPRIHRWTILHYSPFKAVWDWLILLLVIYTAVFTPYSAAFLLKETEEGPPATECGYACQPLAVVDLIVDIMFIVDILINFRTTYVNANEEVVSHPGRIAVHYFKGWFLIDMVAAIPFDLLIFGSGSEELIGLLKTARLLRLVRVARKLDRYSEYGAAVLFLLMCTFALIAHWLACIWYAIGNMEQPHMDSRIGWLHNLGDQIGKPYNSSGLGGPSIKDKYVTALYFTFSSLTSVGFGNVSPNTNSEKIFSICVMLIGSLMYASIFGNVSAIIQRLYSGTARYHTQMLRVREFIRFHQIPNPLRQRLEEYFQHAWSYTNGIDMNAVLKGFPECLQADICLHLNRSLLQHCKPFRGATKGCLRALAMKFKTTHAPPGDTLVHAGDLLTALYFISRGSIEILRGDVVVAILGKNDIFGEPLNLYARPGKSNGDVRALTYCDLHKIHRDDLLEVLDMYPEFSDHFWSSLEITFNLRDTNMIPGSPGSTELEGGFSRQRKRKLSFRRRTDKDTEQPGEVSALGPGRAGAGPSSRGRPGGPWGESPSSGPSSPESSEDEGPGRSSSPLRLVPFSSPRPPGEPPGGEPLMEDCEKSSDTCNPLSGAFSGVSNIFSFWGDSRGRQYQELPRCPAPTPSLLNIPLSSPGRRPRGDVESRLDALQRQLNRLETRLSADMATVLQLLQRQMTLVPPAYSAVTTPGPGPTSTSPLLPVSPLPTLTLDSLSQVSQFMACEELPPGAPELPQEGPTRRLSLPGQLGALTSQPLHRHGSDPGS

SMILES | hERG current change (%, negative = inhibition) at 10uM [%]
CCOc1ccccc1NC(=O)COC(=O)C(Cc1ccccc1)NC(=O)c1ccco1 (stereo not drawn) | -8.33
Nn1c(SCc2ccc(Br)cc2)nnc1-c1ccccn1 | 17.5
Nc1ccc(S(=O)(=O)Nc2ccc(C(=O)c3ccccc3)cc2)cc1 | -2.92
Cc1ccc(OCC(=O)N2CCCC(CO)(CCOc3ccccc3)C2)cc1 (stereo not drawn) | -30.4
COCCN1CCCC(CNCc2cn(C)nc2-c2ccc(Oc3ccccc3)cc2)C1 (stereo not drawn) | -33.2
CC(=O)c1cccc(NC(=O)c2ccc3c(=O)n4c(nc3c2)CCCCC4)c1 | -75.5
CCOC(=O)c1c(-c2ccccc2)csc1NC(=O)CSc1ccccc1 | -4.13
Cc1c(Cl)c([N+](=O)[O-])nn1CC(=O)N1CCCC1 | -4.86
N/C(=N\O)c1ccc(Oc2ccccc2Cl)c([N+](=O)[O-])c1 | -9.72
CCCC(c1nnnn1C(C)(C)CC)N1CCN(C(=O)c2ccco2)CC1.Cl (stereo not drawn) | -54
COc1ccc(NC(=O)COc2ccc(CNCCCN3CCOCC3)cc2OC)cc1.Cl | 0.185
COc1ccc(OC)c(NC(=O)C2CCN(c3cc(-c4ccccc4)nc4ncnn34)CC2)c1 | -10.8
CCCCN1C(=O)C(=O)N(CC(=O)Nc2sc(CC)cc2C(=O)OCC)C1=O | -10
Cc1ccccc1C(=O)N/N=C/c1ccccn1 | 5.6
CN1CCc2c(sc3nc(NN)n(-c4ccc(Cl)cc4)c(=O)c23)C1 | 14.6
Cc1cccc(OCCCC(=O)Nc2ccc(N(C)C)cc2)c1 | -5.54
Cc1ccccc1-c1nc(CN2CCC(C(=O)O)CC2)c(C)o1 | -18.6
Cl.O=C(Nc1ccccc1)OCC(CN1CCCCC1)OC(=O)Nc1ccccc1 (stereo not drawn) | -60.1
COc1ccccc1-c1cc(C(=O)N2CCCC2)no1 | -8.67
N#Cc1ccc(Oc2cc(C(F)(F)F)nc(-c3ccccn3)n2)cc1 | 5.26
Cc1nn(-c2ccccc2)c(N)c1Sc1ccc([N+](=O)[O-])cc1 | -75.2
CCOc1ccc(Cc2c(C)[nH]c3ccc(C(=O)O)cc3c2=S)cc1 | -9.2
Cc1ccc(C)c(N2CCN(C(=O)CCC(=O)N3CCOc4ccc(Cl)cc43)CC2)c1 | -18.9

SMILES | hERG current change (%, negative = inhibition) at 10uM [%]
Cc1cc(OCC(O)CNC(C)(C)C)ccc1Cl.Cl (stereo not drawn) | -4.91
O=C(CN(Cc1ccc(Cl)cc1)C(=O)c1csnn1)NCc1ccccc1 | -56.7
Cc1noc(C)c1CCC(=O)NC1CCCN(Cc2ccc(Cl)cc2)C1 (stereo not drawn) | -24
CCC(=O)c1ccccc1OCCN1CCN(Cc2ccccc2)CC1.O=C(O)C(=O)O | -59.1
O=C(NCCCN1CCOCC1)c1cc(Cl)ccc1Cl | 11.5
O=C(Nc1nnc(-c2ccc(Br)cc2)o1)c1cccc(N2C(=O)CCC2=O)c1 | 13.4
Cc1c(Cl)cccc1NC(=O)c1cc(-c2ccco2)on1 | -0.802
CSc1ccc(/C=C(\NC(=O)c2ccccc2)C(=O)NCCN2CCOCC2)cc1 | -63.7
CCN(CC)S(=O)(=O)c1ccc(N2CCOCC2)c(NC(=O)CN2C(=O)NC(C)(c3ccccc3)C2=O)c1 (stereo not drawn) | -24.1
O=c1[nH]c(=O)n(Cc2ccco2)c(O)c1C=NCc1ccco1 | 3.46
Cc1nc2ccc3nc(NC(=O)c4ccc5c(c4)OCCO5)sc3c2s1 | 2.9
O=C(Nc1ccc(Cl)cc1)Nc1cccnc1 | -50.7
Cc1cc(C(=O)NNC(=O)/C=C/c2ccc(F)cc2)c(C)o1 | 1.41
CN(C)c1ccc(C(=O)Nc2ccc(S(=O)(=O)NC3=NCCCCC3)cc2)cc1 | -5.38
O=c1[nH]c(O)c(C=Nc2ccccc2Oc2ccccc2)c(=O)[nH]1 | 15.9
COc1cccc(NC(=O)c2sc3ncn(CC(=O)N4CCN(c5ccccn5)CC4)c(=O)c3c2C)c1 | -0.877
CCCc1cc(=O)oc2c(C)c(OCC(=O)NCCN3CCOCC3)ccc12 | -31.6
CCOc1cc(NC2CS(=O)(=O)CC2O)c(OCC)cc1NC(=O)c1ccccc1 (stereo not drawn) | 5.95
CN(C)c1ccc(/C=C2\CC3C4CC=C5CC(O)CCC5(C)C4CCC3(C)C2=O)cc1 (stereo not drawn) | 3.55
Cc1ccc(C2(C)NC(=O)N(CC(=O)Nc3cc(C)on3)C2=O)cc1 (stereo not drawn) | -10.7
Cc1ccc(C(=O)N2CCN(c3ccc(NC(=O)c4cccnc4)cc3)CC2)cc1 | -38.8
Cc1ccc(CN2CCSc3ccc(C(=O)NC4CCN(Cc5ccccc5)CC4)cc32)cc1 | 8.21
